# Test results: ChEMBL document CHEMBL3988442, “University of Dundee, Small-Polar-MMV Screening Library” (2021)
# About 900 (1.7%) of roughly 53,000 compounds showed an effect of 50% or more. The list comes from a sample in which strong results are over-represented; it also holds similar structures and randomly drawn compounds.
# System: Mycobacterium tuberculosis
# Assay: Cornell - Phenotypic assay to identify agents that inhibit growth of Mycobacterium tuberculosis
# Format: functional
# Design: scale not given: direction of the effect not stated beside the values
# Settings: 10 mM as filed; unlikely as a test dose
row,Compound,Percent Effect
1,C[C@@H]1CN(C(=O)C2CCS(=O)(=O)CC2)CC[C@@]1(O)C1CCOCC1,26.03%
2,CC(C)(C)OC(=O)N1CCCc2ccc(NCc3ncc[nH]3)cc21,-12.48%
3,COc1ccc(CNC(C)c2ccc(Cl)cc2)c(OC)c1OC (stereo not given),4.187%
4,Cc1noc(C)c1CN(C)Cc1csc(-c2ccc(C(C)C)cc2)n1,63.13%
5,CCCS(=O)(=O)N1CCN(c2ccnc(N3CCCCC3)n2)CC1,50.94%
6,O=C(Nc1ccnc2ccnn12)c1ccc(NC2CC2)nc1,-11.01%
7,Cc1nccn1Cc1nnc(C2CCCN(c3ncccn3)C2)n1C (stereo not given),-33.54%
8,Cc1ncc(CNC(=O)Cc2ccsc2)c(C2CCCN2C)n1 (stereo not given),11.73%
9,Cc1noc(C)c1CNC(=O)NCCC(=O)N1CCCc2ccccc21,-5.48%
10,Cc1cc(N(C)C)nc(C2(C)CCCNC2)n1 (stereo not given),-30.33%
11,CC(C)n1nccc1NC(=O)CN1CCc2sccc2C1,2.695%
12,O=C(O)C(F)(F)F.O=S(=O)(NCC1COCc2c(-c3ccncc3)nnn2C1)C1CC1 (stereo not given),13.64%
13,O=C(O)C(F)(F)F.O=C(O)C(F)(F)F.O=C1[C@H]2CN(Cc3ccc(F)cc3)C[C@H]2CN1CCN1CCCC1,-24.72%
14,O=C(Nc1ccccc1)c1ccc(NCc2nccs2)nn1,40.64%
15,O=S(=O)(Nc1cnc(N2CCOCC2)nc1)c1ccc(C(F)(F)F)cc1,57.68%
16,CCNc1ncc(C(=O)N[C@H](C(N)=O)c2ccccc2)cn1,-10.46%
17,O=C(CNC1(c2ccc(Cl)cc2)CCOCC1)NC1CCCC1,28.07%
18,O=C(O)C(F)(F)F.O=C(O)C(F)(F)F.c1ccc(OC[C@]23COC[C@H]2CN(c2ncccn2)C3)nc1,24.67%
19,Cl.N[C@@H](Cc1ccccc1)c1nnc(S(=O)(=O)Cc2ccc(Cl)cc2)o1,-9.825%
20,Fc1ccc(C(NCc2nnc(C3CC3)o2)C2CCC2)cc1 (stereo not given),14.86%
21,O=C(Cc1csc(-c2ccoc2)n1)NCCC(=O)N1CCCCC1,-18.79%
22,Cc1nc(N)sc1C(=O)N1Cc2ccccc2OC2(CCOCC2)C1,-56.78%
23,NC(=O)C(NC(=O)COC1CCCC1)c1ccccc1 (stereo not given),21.89%
24,CCc1cc(C(=O)N2CCC3(CCCN(CC4CC4)C3=O)C2)cs1 (stereo not given),1.27%
25,CCn1ccc(CNC(=O)c2cc(OC)cc(OC)c2)n1,3.102%
26,CC(C)c1ncc2c(n1)CN(Cc1nc(-c3cccs3)no1)CC2,53.42%
27,CCOCc1cnc2n1CCN(C(=O)c1cccc3c1OCCO3)C2C (stereo not given),-10.91%
28,O=C(NCCc1c[nH]c2ccccc12)C1(n2cnnn2)CCCCC1,25.7%
29,COCC(=O)N1CCCCC1c1nc(CN(C)C(C)=O)cc(N(C)C)n1 (stereo not given),-40.24%
30,c1ncc(CN2CC(Cc3nccc4cc[nH]c34)C2)cn1,24.55%
